Test results from PubChem BioAssay (Tox21).
Inconclusive results are not listed. The source made the active and inactive calls. Unless noted, calls follow the shape of the dose curve; as a rule, active = well fitted curve in the direction sought with a large enough effect in the repeat runs; inconclusive = weak or mixed curves; inactive = no such curve, though single readings can be large; an effect the other way counts as inactive or inconclusive.

Experiments:
[1] = qHTS assay for small molecule agonists of the p53 signaling pathway (AID 651631; calls by dose curve; also: nearly all actives have a fitted effect of over 15% in size)
Method in brief: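 Stably transfected HCT-116 cells (beta-lactamase behind p53 response elements) get compounds after a 5 h settling period; 16 h later at 37 °C, FRET substrate is loaded and fluorescence read after 2 h.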

[2] = qHTS assay for small molecules that induce genotoxicity in human embryonic kidney cells expressing luciferase-tagged ATAD5 (AID 651632); also: nearly all actives have a fitted effect of over 15% in size
Method in brief: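 HEK293T cells carrying luciferase-tagged ATAD5 were given compound or DMSO vehicle and incubated 16 hr at 37C, 5% CO2. Luciferase activity was read after 30 min at room temperature with Amplite; a rise signals genotoxic stress.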

[3] = qHTS assay for small molecule agonists of the p53 signaling pathway - cell viability (AID 651633; calls by dose curve;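 also: p53RE-bla HCT reporter cells with a stable beta-lactamase p53 reporter; series mostly up to about 83 µM; nearly all actives have a fitted effect of over 30% in size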)
Method in brief: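 p53RE-bla cells were treated with compound for 16 hours at 37 C. Cytotoxicity was then measured as CellTiter-Glo luminescence after 30 min at room temperature.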

[4] = qHTS assay for small molecules that induce genotoxicity in human embryonic kidney cells expressing luciferase-tagged ATAD5 - cell viability (AID 651634; calls by dose curve; also: nearly all actives have a fitted effect of over 25% in size)
Method in brief: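 HEK293T cells carrying luciferase-tagged ATAD5, 2,000 cells/well, exposed to compound for 15.5 hr at 37C. Viability read as live-cell protease activity by CellTiter-Fluor fluorescence after 30 min at 37C.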

[5] = qHTS assay for small molecule disruptors of the mitochondrial membrane potential - cell viability (AID 720634; calls by dose curve;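 also: human HepG2 liver cancer cells; series mostly up to about 83 µM; nearly all actives have a fitted effect of over 20% in size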)
Method in brief: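 HepG2 cells, 2,000 per well, attached overnight, then treated 1 hr at 37 C, 5% CO2. Viability read as ATP by CellTiter-Glo luminescence after 30 min at room temperature. Read in the same wells as the m-MPI membrane-potential dye assay.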

[6] = qHTS assay to test for compound auto fluorescence at 590 nm (red) in HepG2 cells (AID 720674)
Method in brief: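 HepG2 cells, 2,000 per well in MEM with 10% FBS, attached overnight at 37 C, then got 23 nL compound or DMSO. After 1 hr at 37 C, 5% CO2, red fluorescence was read at 540/590 nm against Rose Bengal sodium as reference.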

[7] = qHTS assay to test for compound auto fluorescence at 460 nm (blue) in HEK293 cells (AID 720678)
Method in brief: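 Measured: blue fluorescence (Ex 405/Em 460 nm) of compound-treated HEK293 cells, incubated overnight at 37C with 5% CO2 and scaled to triamterene equivalents.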

[8] = qHTS assay to test for compound auto fluorescence at 590 nm (red) in HEK293 cells (AID 720679)
Method in brief: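 Using HEK293 cells at 2,000 per well, the screen added 23 nL of each compound after cell attachment and incubated overnight (37C, 5% CO2). The plate reader then captured red-label fluorescence, Ex/Em 540/590nm.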

[9] = qHTS assay to test for compound auto fluorescence at 535 nm (green) in HEK293 cells (AID 720680)
[10] = qHTS assay to test for compound auto fluorescence at 460 nm (blue) in HEK293 cell free culture (AID 720681)
Method in brief: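 Compounds were added to cell-free DMEM with 10% FBS and fluorescence read directly. The blue channel used 405 nm excitation and 460 nm emission, with triamterene as the reference fluorophore.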

[11] = qHTS assay to test for compound auto fluorescence at 535 nm (green) in HEK293 cell free culture (AID 720682)
Method in brief: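 Using fluorescein as calibrant, autofluorescence was quantified at 485/535 nm in cell-free DMEM containing 10% FBS after pintool addition of compound or vehicle.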

[12] = qHTS assay to test for compound auto fluorescence at 590 nm (red) in HEK293 cell free culture (AID 720683)
Method in brief: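 Cell-free wells of DMEM with 10% FBS received compound, and intrinsic fluorescence was read at excitation/emission 540/590 nm. Values expressed as equivalence to Rose Bengal sodium.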

[13] = qHTS assay to test for compound auto fluorescence at 590 nm (red) in HepG2 cell free culture (AID 720684)
Method in brief: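 Compounds are added to culture medium (MEM, 10% FBS) lacking cells, then fluorescence is read at excitation 540 nm, emission 590 nm, with Rose Bengal sodium as the equivalency standard.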

[14] = qHTS assay to test for compound auto fluorescence at 460 nm (blue) in HepG2 cell free culture (AID 720685)
Method in brief: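 Compound (23 nL) or DMSO pinned into cell-free MEM with 10% FBS; blue fluorescence read at 405/460 nm excitation/emission, expressed as auto-fluorescence equivalency to triamterene.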

[15] = qHTS assay to test for compound auto fluorescence at 535 nm (green) in HepG2 cell free culture (AID 720686)
[16] = qHTS assay to test for compound auto fluorescence at 460 nm (blue) in HepG2 cells (AID 720687)
Method in brief: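 HepG2 cells in MEM with 10% FBS, attached overnight at 37 C, were exposed to compound or DMSO for 1 hr at 37 C, 5% CO2. Blue fluorescence was read at 405/460 nm, with triamterene as reference fluorophore.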

[17] = target: Glucocorticoid receptor (Homo sapiens) (UniProt P04150); assay: qHTS assay to identify small molecule agonists of the glucocorticoid receptor (GR) signaling pathway (AID 720691; active = well fitted activation curve with a large enough effect in the signal ratio in the repeat runs, not every such curve was filed as active; the % refers to the signal ratio)
Sequence of Glucocorticoid receptor (Homo sapiens) (P04150 whole entry, looked up): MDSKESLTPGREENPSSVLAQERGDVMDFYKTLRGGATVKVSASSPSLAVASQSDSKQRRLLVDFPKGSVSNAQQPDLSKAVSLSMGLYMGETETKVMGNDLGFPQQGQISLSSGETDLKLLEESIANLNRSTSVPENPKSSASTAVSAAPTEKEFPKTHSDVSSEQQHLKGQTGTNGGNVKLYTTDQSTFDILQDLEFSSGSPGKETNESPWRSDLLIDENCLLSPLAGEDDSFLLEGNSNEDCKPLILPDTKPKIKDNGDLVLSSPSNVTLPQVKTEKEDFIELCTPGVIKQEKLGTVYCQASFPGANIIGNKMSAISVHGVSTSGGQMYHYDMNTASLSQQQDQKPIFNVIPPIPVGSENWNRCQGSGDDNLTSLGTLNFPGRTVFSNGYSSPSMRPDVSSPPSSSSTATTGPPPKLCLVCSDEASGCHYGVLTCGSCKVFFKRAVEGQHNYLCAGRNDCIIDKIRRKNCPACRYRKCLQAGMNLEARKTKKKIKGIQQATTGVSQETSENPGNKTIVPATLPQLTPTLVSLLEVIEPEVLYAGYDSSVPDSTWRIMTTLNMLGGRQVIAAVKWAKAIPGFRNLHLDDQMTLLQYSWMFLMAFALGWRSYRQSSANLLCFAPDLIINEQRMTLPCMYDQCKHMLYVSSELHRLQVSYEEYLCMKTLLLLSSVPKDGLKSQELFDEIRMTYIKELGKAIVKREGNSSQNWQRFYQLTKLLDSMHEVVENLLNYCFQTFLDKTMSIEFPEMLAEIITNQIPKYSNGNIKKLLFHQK
Method in brief: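 GR-bla HeLa cells carrying a GRE-driven beta-lactamase reporter, exposed to compounds for 18 h at 37 C. Reporter activation read as fluorescence after 2 h with LiveBLAzer B/G FRET substrate at room temperature.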

[18] = target: Glucocorticoid receptor (Homo sapiens) (UniProt P04150); assay: qHTS assay to identify small molecule antagonists of the glucocorticoid receptor (GR) signaling pathway (AID 720692; active = well fitted inhibition curve with a large enough effect in the signal ratio in the repeat runs, not every such curve was filed as active; the % refers to the signal ratio)
Method in brief: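 GR-bla HeLa cells carrying a GRE-driven beta-lactamase reporter received compound after 4 h plating, then dexamethasone (5 nM final). After 18 h at 37C, the FRET substrate was loaded for 2 h at room temperature and fluorescence read.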

[19] = qHTS assay to identify small molecule antagonists of the glucocorticoid receptor (GR) signaling pathway - cell viability counter screen (AID 720693); also: nearly all actives have a fitted effect of over 55% in size
[20] = qHTS assay for identifying genotoxic compounds that show differential cytotoxicity against isogenic chicken DT40 cell lines with known DNA damage response pathways - wild type cell line (AID 743012); also: nearly all actives have a fitted effect of over 60% in size
Method in brief: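 Wild-type DT40 cells (300/well) exposed to compounds for 40 hours at 37 C/5% CO2. Viability read by CellTiter-Glo luminescence after 30 min at room temperature.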

[21] = qHTS assay for identifying genotoxic compounds that show differential cytotoxicity against isogenic chicken DT40 cell lines with known DNA damage response pathways - Rev3 mutant cell line (AID 743014); also: nearly all actives have a fitted effect of over 55% in size
[22] = qHTS assay for identifying genotoxic compounds that show differential cytotoxicity against isogenic chicken DT40 cell lines with known DNA damage response pathways - Rad54/Ku70 mutant cell line (AID 743015); also: nearly all actives have a fitted effect of over 60% in size
[23] = qHTS assay to identify small molecule antagonists of the androgen receptor (AR) signaling pathway - cell viability counter screen (AID 743033; also: nearly all actives have a fitted effect of over 45% in size)
[24] = target: Androgen receptor (Homo sapiens) (UniProt P10275); assay: qHTS assay to identify small molecule antagonists of the androgen receptor (AR) signaling pathway (AID 743035; active = well fitted inhibition curve with a large enough effect in the signal ratio in the repeat runs, not every such curve was filed as active; the % refers to the signal ratio)
Sequence of Androgen receptor (Homo sapiens) (P10275 whole entry, looked up): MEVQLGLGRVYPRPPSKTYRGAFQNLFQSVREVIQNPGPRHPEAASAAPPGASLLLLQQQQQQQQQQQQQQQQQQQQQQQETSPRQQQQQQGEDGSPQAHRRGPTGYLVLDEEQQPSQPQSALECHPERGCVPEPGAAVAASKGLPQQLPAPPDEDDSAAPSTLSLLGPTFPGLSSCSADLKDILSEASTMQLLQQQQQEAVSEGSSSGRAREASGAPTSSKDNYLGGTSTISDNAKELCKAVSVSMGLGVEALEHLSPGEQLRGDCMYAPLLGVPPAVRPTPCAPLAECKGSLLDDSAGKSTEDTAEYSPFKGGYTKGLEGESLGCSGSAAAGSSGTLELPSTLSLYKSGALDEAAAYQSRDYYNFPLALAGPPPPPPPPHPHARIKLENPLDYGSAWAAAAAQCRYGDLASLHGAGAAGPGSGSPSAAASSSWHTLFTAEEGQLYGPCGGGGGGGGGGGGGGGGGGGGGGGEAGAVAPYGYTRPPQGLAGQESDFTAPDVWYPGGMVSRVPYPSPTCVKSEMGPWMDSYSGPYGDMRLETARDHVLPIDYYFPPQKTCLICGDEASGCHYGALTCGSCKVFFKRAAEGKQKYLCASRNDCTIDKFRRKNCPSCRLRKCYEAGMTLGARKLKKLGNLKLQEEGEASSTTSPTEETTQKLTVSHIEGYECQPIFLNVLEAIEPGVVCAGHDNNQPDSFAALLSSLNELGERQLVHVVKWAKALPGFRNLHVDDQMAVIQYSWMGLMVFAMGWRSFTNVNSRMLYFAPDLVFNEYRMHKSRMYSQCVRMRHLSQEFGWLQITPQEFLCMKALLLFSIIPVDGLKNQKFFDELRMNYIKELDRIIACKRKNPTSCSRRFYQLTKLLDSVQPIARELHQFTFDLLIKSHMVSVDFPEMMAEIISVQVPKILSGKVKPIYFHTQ
Method in brief: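 HEK293 cells stably carrying UAS-beta-lactamase reporter, 2,000/well, given compounds plus R1881 agonist and incubated 16 h at 37C. LiveBLAzer B/G FRET substrate then added for 2 h at room temperature before fluorescence reading.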

[25] = target: Androgen receptor (Homo sapiens) (UniProt P10275); assay: qHTS assay to identify small molecule agonists of the androgen receptor (AR) signaling pathway (AID 743036; active = well fitted activation curve with a large enough effect in the signal ratio in the repeat runs, with a control signal flat, not every such curve was filed as active; the % refers to the signal ratio)
Method in brief: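 In this Tox21 qHTS, 2,000 HEK293 AR-bla cells per well were incubated with compounds for 16 h at 37C and 5% CO2. Fluorescence intensity was recorded 2 h after adding LiveBLAzer B/G FRET substrate at room temperature.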

Measured: Potency

CCCCCN(C)CCC(O)(P(=O)(O)O)P(=O)(O)O
inactive: [1] | [2] | [3] | [4] | [5] | [6] | [7] | [8] | [9] | [10] | [11] | [12] | [13] | [14] | [15] | [16] | [17] | [18] | [19] | [20] | [21] | [22] | [23] | [24] | [25]
